Only some compounds are listed: those with a hit (about 0.38% of all), similar ones and a draw of the others.
Rab7 wt GTP bind = modulators of GTP binding to Rab7, primary screen, biochemical, wildtype, multiplex bead flow cytometry. GST-Rab7 beads, fluorescent GTP binding; actives lie on both sides; untreated = 100%, excess cold GTP = 0%. GTP binding activity (percent of control), % at 10 µM. 190,000 compounds, 0.055% hits. AID 758, 2007;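 active means fluorescent GTP binding to Rab7 beads changed by at least 20 points from the 100% baseline, either direction, mostly lower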;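 further: median green fluorescence of bound Bodipy-FL-GTP per Rab7 bead population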
Rac1 mut GTP = GTP binding modulators of activated mutant Rac1, primary screen, biochemical, bead-based flow cytometry, multiplex, fluorescent GTP. GST-Rac1 activated beads; actives lie on both sides; 100% means binding = to untreated wells. percent activity (GTP binding), % at 10 µM. 190,000 compounds, 0.11% hits;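 active means GTP binding at least 20 percentage points away from the 100% baseline, in either direction, so actives lie on both sides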
Cdc42 wt = modulators of GTP binding to wildtype Cdc42, primary screen, biochemical, multiplex bead flow cytometry, Bodipy-GTP; GST-Cdc42 beads; actives lie on both sides; percent activity (GTP binding), % at 10 µM; 190,000 compounds, 0.2% hits; AID 761, 2007;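 active means percent activity GTP binding at least 20 points away from the 100% baseline, either down as inhibitor or up as activator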;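 further: median bead fluorescence of bound Bodipy-FL-GTP at 100 nM; 0% = excess unlabeled GTP control and 100% = no compound control; below 100% means less GTP binding so inhibitor and above means activator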
Target sequence (P60953 whole entry, looked up): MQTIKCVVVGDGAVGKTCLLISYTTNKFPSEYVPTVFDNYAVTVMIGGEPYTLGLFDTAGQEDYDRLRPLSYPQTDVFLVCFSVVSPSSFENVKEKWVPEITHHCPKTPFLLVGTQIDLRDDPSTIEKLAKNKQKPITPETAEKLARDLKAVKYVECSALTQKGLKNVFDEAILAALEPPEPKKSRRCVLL
Rac1 wt modul = wildtype Rac1 GTP binding modulators, primary screen, biochemical, GST-Rac1 beads, flow cytometry, multiplex; Ras-related C3 botulinum toxin substrate 1 (Homo sapiens), P63000; fluorescent GTP binding; actives lie on both sides; 0 = cold GTP competed, 100 = untreated; GTP binding activity (% of control), % at 10 µM; 190,000 compounds, 0.27% hits; AID 757, 2007;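 active means GTP binding activity at least 20 points away from the 100% control level, either lower or higher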
HRas wt GTP bind = modulators of GTP binding to HRas wildtype, primary screen, biochemical, bead-based flow cytometry, multiplex | GST-Ras wt beads, Bodipy-FL-GTP binding; actives lie on both sides | 190,000 compounds, 0.14% hits | GTP binding activity, % at 10 µM;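 active means GTP binding activity at least 20% away from the 100% baseline, either lowered as inhibitor or raised as activator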;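 further: 0% = unlabeled GTP competition control and 100% = no-compound control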
Target sequence (P01112 whole entry, looked up): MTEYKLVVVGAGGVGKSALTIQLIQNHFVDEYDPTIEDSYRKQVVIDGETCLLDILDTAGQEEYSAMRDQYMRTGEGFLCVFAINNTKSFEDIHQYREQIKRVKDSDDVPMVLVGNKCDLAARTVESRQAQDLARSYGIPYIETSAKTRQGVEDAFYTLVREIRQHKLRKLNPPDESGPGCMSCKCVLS
Rab2 wt GTP = modulators of GTP binding to Rab2A wildtype, primary screen, biochemical, dog, bead-based flow cytometry, multiplex | AID 760, 2007 | GST-Rab2 wt beads, Bodipy-GTP binding | Ras-related protein Rab-2A (Canis lupus familiaris), P61105 | GTP binding activity, % at 10 µM | 190,000 compounds, 0.19% hits;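 active means GTP binding activity at least 20 points away from 100%, either lowered or raised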;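 further: 0% = beads with excess unlabeled GTP and 100% = no-compound control corrected for plate trend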
* = called active by the depositor; ? = inconclusive; . = no result given; [ ] = remark or other dose.

SMILES | Rab7 wt GTP bind | Rac1 mut GTP | Cdc42 wt | Rac1 wt modul | HRas wt GTP bind | Rab2 wt GTP
CCCC(=O)NCCc1nc2cc([N+](=O)[O-])ccc2n1C | 99 | 100 | 99 | 100 | 100 | 98
CCOc1ccc(NC(=O)CNC(=O)c2ccc([N+](=O)[O-])cc2)cc1 | 101 | 94 | 95 | 98 | 96 | 97
CCCCN(C)C(=S)Nc1ccc(Oc2ccccc2)cc1 | 103 | 100 | 97 | 104 | 100 | 103
Cc1cc(NS(=O)(=O)c2ccc(Nc3nc(-c4sc(N)nc4C)cs3)cc2)no1 | 89 | 89 | 80 | 86 | 78* | 75*
Cc1cccc(NC(=O)CSc2nc3c([nH]c4ccccc43)c(=O)n2C)c1 | 115 | 97 | 99 | 104 | 103 | 101
C=CCSc1nc(-c2ccc(OC)cc2)c(C#N)c(=O)n1CC=C | 100 | 96 | 94 | 96 | 98 | 96
O=C(N/N=C/c1c(O)n(Cc2ccccc2)c(=O)c2ccccc12)c1cccnc1 | 93 | 68* | 65* | 55* | 78* | 71*
O=C(Nc1sc2c(c1C(=O)O)CCCCC2)c1ccccc1 | 89 | 77* | 78* | 80 | 82 | 81
CC(C)N(C(=O)CS(=O)(=O)c1ccc(Cl)c(Cl)c1)C(C)C | 100 | 92 | 90 | 94 | 94 | 95
COc1ccc2o/c(=N/NC(=O)c3cccs3)c(C(N)=O)cc2c1 | 91 | 80 | 60* | 57* | 61* | 61*
S=C(NCCc1ccccc1)NC1CC1 | 99 | 104 | 117 | 123*[activator] | 104 | 105
CCN1/C(=C/C=C/C=C/c2sc3ccccc3[n+]2CC)Sc2ccccc21 | . | ? | 63* | 89 | 51* | 57*
CCN(CC)C(=S)SCC(=O)Nc1nc(=O)c2ccccc2s1 | 93 | 96 | 94 | 99 | 96 | 95
COc1cccc2c(SCC(=O)N/N=C/c3ccc(O)cc3O)cc(C)nc12 | 85 | 83 | 66* | 66* | 72* | 66*
COc1ccc2c(C)cc3nncn3c2c1 | 88 | 87 | 89 | 79* | 81 | 89
NS(=O)(=O)c1ccc(-c2ccc(/C=C3\C(=O)Nc4cc(Cl)ccc43)o2)cc1 | 94 | 87 | 73* | 68* | 76* | 76*
CCCCNC(=O)c1cc([N+](=O)[O-])[nH]n1 | 104 | 108 | 108 | 127*[activator] | 106 | 104
Cc1cc(C)n2ncc(C(=O)O)c2n1 | 92 | 94 | 78* | 92 | 82 | 80
Cn1c(=O)c2c(nc(N3CCc4ccccc4C3)n2C)n(C)c1=O | 85 | 83 | 80* | 69* | 81 | 81
Cc1ccc(C)c(OCCn2cc(/C=C(\C#N)C(=O)NCc3ccco3)c3ccccc32)c1 | 99 | 99 | 99 | 101 | 101 | 101
CS(=O)(=O)c1ccc(C(=O)OCC(=O)NC(=O)C2CCCCC2)cc1[N+](=O)[O-] | 100 | 71* | 68* | 89 | 87 | 82
Cc1cc(C)cc(C(=O)N(NC(=O)Nc2ccc(Cl)cc2)C(C)(C)C)c1 | 74* | 99 | 101 | 99 | 95 | 97
CCOc1ccccc1CN1CCN(Cc2csc(C(C)=O)c2)CC1CCO (stereo unspecified) | 97 | 97 | 100 | 98 | 98 | 95
COc1ccc(/C=N/NC(=O)c2ccco2)cc1Cn1nc(C)c([N+](=O)[O-])c1C | 97 | 94 | 96 | 95 | 96 | 98
CCOC(=O)c1cnc(SCc2ccc(C)cc2)nc1N | 101 | 104 | 107 | 120*[activator] | 103 | 105
SMILES | Rab7 wt GTP bind | Rac1 mut GTP | Cdc42 wt | Rac1 wt modul | HRas wt GTP bind | Rab2 wt GTP
C=CCn1c(SCC(=O)NC23CC4CC(CC(C4)C2)C3)nc2cc(C(=O)O)ccc2c1=O | 103 | 95 | 94 | 95 | 100 | 97
COCCn1c(=S)[nH]c2cc(C(=O)N3CCc4ccccc4C3)ccc2c1=O | 103 | 95 | 104 | 124*[activator] | 102 | 103
Cc1cc(-c2n[nH]c(=S)n2/N=C/C(Cl)=C/c2ccccc2)n[nH]1 | 77* | 85 | 92 | 85 | 77* | 85
CC(C)NC(=O)Cn1cc(C(=O)C2CC2)c2ccccc21 | 96 | 96 | 97 | 99 | 96 | 96
CCn1c(=N)c(S(=O)(=O)c2ccccc2)cc2c(=O)n3ccccc3nc21 | 95 | 94 | 88 | 87 | 91 | 89
O=C(Cn1cccc1C(=O)c1ccccc1)NCc1cccc(Cl)c1 | 93 | 93 | 91 | 88 | 94 | 94
Nc1ccc(-c2cn3cccnc3n2)cc1 | 90 | 86 | 79* | 72* | 78* | 78*
COc1ccc(NC(=O)COC(=O)c2ccc(S(=O)(=O)N(C)c3ccccc3OC)cc2)c(OC)c1 | 94 | 97 | 98 | 98 | 95 | 97
Cc1c(C(=O)N2CCc3ccccc3C2)oc2ccc(S(=O)(=O)N3CCCCCC3)cc12 | 108 | 108 | 105 | 131*[activator] | 111 | 112
C=CCNC(=O)c1cc2c(=O)n3cc(C)ccc3nc2nc1NCC1CCCO1 (stereo unspecified) | 65* | 82 | 89 | 82 | 69* | 78*
CCOC(=O)c1cc(C(=O)OCC)c2ccccn2c1=O | 76* | 88 | 95 | 87 | 79* | 88
O=C(CN1C(=O)C2C3CCC(C3)C2C1=O)N1CCN(Cc2ccccc2)CC1 (stereo unspecified) | 95 | 97 | 97 | 100 | 95 | 97
N#Cc1c(-c2ccccc2Cl)cc(-c2ccccc2)[nH]c1=S | 104 | 90 | 93 | 93 | 95 | 96
O=C(O)c1ccccc1OCc1ccccc1Br | 120*[activator] | 126*[activator] | 139*[activator] | 142*[activator] | 122*[activator] | 129*[activator]
OC(COc1ccc2ccccc2c1)Cn1ccnc1 (stereo unspecified) | 97 | 96 | 98 | 98 | 98 | 97
COc1ccc2c(CCNC(=O)c3ccc([N+](=O)[O-])cc3)c[nH]c2c1 | 98 | 99 | 99 | 103 | 100 | 96

High-throughput results: PubChem BioAssay, NMMLSC
